Source: PubChem BioAssay
A number with no mark means an inactive call. Active and inactive are the calls of the source. Cut-off read from the data, not from the text of the source, unless noted: active = inhibition above about 42%; inactive = the rest.

Legend:
[1] = molecular target: Nuclear receptor coactivator 1 (Homo sapiens) (UniProt Q15788); assay: NCOA1 GAL4-fusion reporter inhibition – cell-based, luminescence, quadruplicate, confirmation (AID 588820;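 active = mean inhibition above 46.68%, the untreated control wells mean plus 3 SD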;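 note: 0% = DMSO wells and 100% = gossypol 36 µM treated wells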); conditions: HEK293 GAL4-SRC1 luciferase reporter, at 3.6 µM, hits give high values
[2] = repression of VP16-driven luciferase reporter – cell-based, luminescence, high throughput, counter-screen for SRC1 inhibitor project (AID 588824; in the data active = inhibition above about 25%); conditions: cell-based VP16 transactivation luciferase luminescence; at 3.6 µM; hits give high values
[3] = StAR promoter reporter inhibitors, counter-screen for LRH-1 inverse agonist project, cell-based, luminescence, high throughput (AID 651611; in the data active = inhibition above about 28%); conditions: StAR promoter luciferase reporter counterscreen, at 3.6 µM, hits give high values
[4] = molecular target: Nuclear receptor subfamily 5 group A member 2 (Homo sapiens) (UniProt O00482); assay: NR5A2 activity suppression in reporter cells – cell-based, luminescence, confirmation (AID 651613); conditions: cell-based LRH-1 luciferase reporter, inverse agonism; at 3.6 µM; hits give high values;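 note: HEK293T cells co-transfected with LRH-1 and StAR promoter luciferase reporter; 0% = vehicle wells and 100% = parental cells lacking receptor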
[5] = molecular target: Steroidogenic factor 1 (Homo sapiens) (UniProt Q13285); assay: inverse agonism at SF1 nuclear receptor – cell-based, luminescence, high throughput, counter-screen for LRH-1 inverse agonist project (AID 651614; in the data active = inhibition above about 44%;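 note: cells cotransfected with StAR promoter reporter and SF1 expression vector; 0% = vehicle on cells with receptor and 100% = vehicle on cells lacking receptor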); conditions: cell-based SF1 luciferase reporter, at 3.6 µM, hits give high values
[6] = compounds suppressing VP16-driven luciferase signal – cell-based, luminescence, high throughput, counter-screen for LRH-1 inverse agonist project (AID 651615; in the data active = inhibition above about 33%); conditions: Gal4-VP16 luciferase reporter cells, at 3.6 µM, hits give high values

Sequence of Steroidogenic factor 1 (Homo sapiens) (Q13285 whole entry, looked up, the tested form may be a part): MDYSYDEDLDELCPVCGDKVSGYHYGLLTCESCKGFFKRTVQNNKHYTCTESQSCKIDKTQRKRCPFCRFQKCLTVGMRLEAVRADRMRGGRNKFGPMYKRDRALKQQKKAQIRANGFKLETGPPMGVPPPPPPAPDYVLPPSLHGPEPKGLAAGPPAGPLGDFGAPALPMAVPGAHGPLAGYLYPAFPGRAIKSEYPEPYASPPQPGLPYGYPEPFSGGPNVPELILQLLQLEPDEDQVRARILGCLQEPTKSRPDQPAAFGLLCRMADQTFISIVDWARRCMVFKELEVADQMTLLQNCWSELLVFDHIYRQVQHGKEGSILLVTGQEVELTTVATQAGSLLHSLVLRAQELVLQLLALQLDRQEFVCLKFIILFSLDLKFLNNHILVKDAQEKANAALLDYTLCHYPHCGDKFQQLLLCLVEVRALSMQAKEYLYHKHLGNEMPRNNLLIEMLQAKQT
Sequence of Nuclear receptor coactivator 1 (Homo sapiens) (Q15788 whole entry, looked up, the tested form may be a part): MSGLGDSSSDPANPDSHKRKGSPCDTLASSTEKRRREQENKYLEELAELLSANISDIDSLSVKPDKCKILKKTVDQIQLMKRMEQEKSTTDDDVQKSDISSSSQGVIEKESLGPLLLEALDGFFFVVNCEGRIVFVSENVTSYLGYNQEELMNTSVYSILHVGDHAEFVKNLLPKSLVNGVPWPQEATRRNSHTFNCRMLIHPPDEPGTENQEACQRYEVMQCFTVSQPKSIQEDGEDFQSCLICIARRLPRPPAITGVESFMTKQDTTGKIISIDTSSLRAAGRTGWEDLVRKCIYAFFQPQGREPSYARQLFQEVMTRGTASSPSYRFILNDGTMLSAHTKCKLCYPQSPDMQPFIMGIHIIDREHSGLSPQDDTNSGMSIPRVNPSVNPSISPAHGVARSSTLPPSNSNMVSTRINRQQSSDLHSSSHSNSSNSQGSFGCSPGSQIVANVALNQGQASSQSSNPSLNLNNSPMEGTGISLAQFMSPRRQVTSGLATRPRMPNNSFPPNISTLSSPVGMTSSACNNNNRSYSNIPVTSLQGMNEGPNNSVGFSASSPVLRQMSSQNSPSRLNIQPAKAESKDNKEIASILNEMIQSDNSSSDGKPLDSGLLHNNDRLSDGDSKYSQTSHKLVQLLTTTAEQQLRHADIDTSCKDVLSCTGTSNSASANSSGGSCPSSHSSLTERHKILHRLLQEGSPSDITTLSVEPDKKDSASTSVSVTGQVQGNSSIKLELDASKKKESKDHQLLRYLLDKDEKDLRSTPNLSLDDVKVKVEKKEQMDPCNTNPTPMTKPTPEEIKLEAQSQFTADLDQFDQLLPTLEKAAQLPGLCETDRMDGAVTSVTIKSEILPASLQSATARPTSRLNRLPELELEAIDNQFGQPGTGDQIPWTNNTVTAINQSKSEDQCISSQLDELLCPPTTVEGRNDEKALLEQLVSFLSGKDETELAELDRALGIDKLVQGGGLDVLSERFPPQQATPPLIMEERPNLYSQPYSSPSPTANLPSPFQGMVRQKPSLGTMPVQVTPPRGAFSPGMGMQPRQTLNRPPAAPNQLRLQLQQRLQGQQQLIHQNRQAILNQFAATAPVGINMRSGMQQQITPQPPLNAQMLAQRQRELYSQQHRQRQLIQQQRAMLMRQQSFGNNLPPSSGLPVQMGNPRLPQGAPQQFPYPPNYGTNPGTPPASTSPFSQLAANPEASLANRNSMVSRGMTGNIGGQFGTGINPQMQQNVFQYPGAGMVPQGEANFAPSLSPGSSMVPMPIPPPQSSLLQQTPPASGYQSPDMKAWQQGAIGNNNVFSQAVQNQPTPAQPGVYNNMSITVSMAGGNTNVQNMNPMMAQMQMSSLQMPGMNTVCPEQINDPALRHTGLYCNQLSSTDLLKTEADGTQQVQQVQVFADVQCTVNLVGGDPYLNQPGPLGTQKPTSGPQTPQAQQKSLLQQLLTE
Sequence of Nuclear receptor subfamily 5 group A member 2 (Homo sapiens) (O00482 whole entry, looked up): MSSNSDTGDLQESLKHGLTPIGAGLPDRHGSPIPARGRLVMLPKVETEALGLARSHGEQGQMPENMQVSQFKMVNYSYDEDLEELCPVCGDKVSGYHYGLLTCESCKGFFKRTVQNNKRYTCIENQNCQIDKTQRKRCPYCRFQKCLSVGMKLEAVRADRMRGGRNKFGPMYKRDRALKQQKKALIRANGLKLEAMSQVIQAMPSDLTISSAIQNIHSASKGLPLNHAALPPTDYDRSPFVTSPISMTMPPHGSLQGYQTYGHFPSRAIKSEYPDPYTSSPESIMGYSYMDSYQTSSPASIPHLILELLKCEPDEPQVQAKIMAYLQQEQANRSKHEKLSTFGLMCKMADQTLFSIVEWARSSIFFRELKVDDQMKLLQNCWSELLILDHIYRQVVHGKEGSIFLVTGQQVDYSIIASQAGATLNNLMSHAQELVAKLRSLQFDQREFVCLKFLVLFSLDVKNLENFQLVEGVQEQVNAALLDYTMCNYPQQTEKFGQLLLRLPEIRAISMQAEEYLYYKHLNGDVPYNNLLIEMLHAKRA

Compound	inhibition [1]	inhibition [2]	inhibition [3]	inhibition [4]	inhibition [5]	inhibition [6]
COc1ccc(CNC(=O)c2cccc3c(-c4cccnc4)coc23)cc1OC	-25.2%	43.8% (active)	48.5% (active)	59.9% (active)	66.4% (active)	67.4% (active)
Cc1ccc2c(c1)c(/C=C/c1cc[n+](C)cc1)c(C)n2C	32.9%	57.1% (active)	59.6% (active)	91.4% (active)	81.1% (active)	80% (active)
CCN(CC(=O)Nc1ccc(NC(C)=O)cc1)C(=O)C1(c2ccc(Cl)cc2)CCC1	16.1%	9.61%	-2.92%	40.1%	27.4%	11.8%
COc1cc2c(oc(=O)c3cc(C)cc(OC)c32)c2c(C3OC(C)C(O)C(C)(O)C3O)ccc(O)c12 (stereo unspecified)	-62.6%	64.9% (active)	50.6% (active)	93.8% (active)	75.5% (active)	94% (active)
CCCCCCCCNc1ncnc2ccccc12	-40.4%	29.4% (active)	22.2%	63.7% (active)	56.2% (active)	63.4% (active)
CCN(CC)C1=CC(=[N+]2CCCC2)CC(C)(C)C1	-5.15%	22.7%	17.4%	61.9% (active)	57.5% (active)	45.8% (active)
COc1cccc2c1C(=O)c1c(O)c3c(c(O)c1C2=O)C[C@@](O)(C(=O)CO)C[C@@H]3OC1CC(N)C(O)C(C)O1 (stereo partly specified)	-127%	71.4% (active)	-14.6%	87.5% (active)	70.6% (active)	82.6% (active)
CC(=O)Nc1ccccc1OCC(=O)c1cc(C)n(Cc2cccs2)c1C	-59.8%	39.3% (active)	28.7% (active)	21.5%	47.4% (active)	39.6% (active)
CC(=O)NC(c1ccc(Cl)cc1Cl)c1ccc2cccnc2c1O (stereo unspecified)	67.2% (active)	70.6% (active)	85.4% (active)	102% (active)	86.8% (active)	80.2% (active)
O=C(Nc1nonc1NC(=O)c1cccs1)c1cccs1	-7.76%	21.9%	30.2% (active)	64.1% (active)	66% (active)	52.7% (active)
Fc1ccc(NC(=S)N2CCCN(c3ccc(C(F)(F)F)cn3)CC2)c(F)c1	-32.2%	36.5% (active)	26.6%	57.6% (active)	57.8% (active)	51.6% (active)
Cc1ccc(S(=O)(=O)CC2CSc3nc4ccccc4n32)cc1 (stereo unspecified)	-13.8%	33.3% (active)	22.6%	65.3% (active)	54.6% (active)	50.7% (active)
Cc1ccc(S(=O)(=O)/N=C(\CCl)N2CCOCC2)cc1	-32.5%	-30.7%	23.9%	50.2% (active)	52.1% (active)	-22.8%
Cc1nc2ccc(NC(=O)c3cc(S(=O)(=O)N(C)c4ccccc4)ccc3Cl)cc2s1	-5.16%	33.7% (active)	30.4% (active)	57.5% (active)	59.5% (active)	47.6% (active)
COc1ccc(NC(=O)C2Cc3c(-c4ccc5c(c4)OCO5)ccnc3O2)cc1OC (stereo unspecified)	0.9%	34% (active)	27.9% (active)	53.5% (active)	61.1% (active)	43.5% (active)
Cc1cc(C)c(CN2CCN(C(=O)Cn3cnc4c(NCc5ccccc5)ncnc43)CC2)c(C)c1	-9.2%	43.4% (active)	35% (active)	54.1% (active)	57.5% (active)	57.9% (active)
Cc1ccc(C#CC[N+]2(CC#Cc3ccc(C)cc3)CCCCC2)cc1	32.6%	36.3% (active)	40.5% (active)	74.2% (active)	65.3% (active)	67.5% (active)
COc1ccc(NS(=O)(=O)c2ccc(-c3cnc(C4CC4)o3)cc2)cc1OC	-15.9%	37.2% (active)	53.2% (active)	77.5% (active)	78.8% (active)	31.6% (active)
CCCCCCCCCCOC(=O)Cn1c(COc2ccccc2C)[n+](C)c2ccccc21	-8.25%	6.65%	-2.25%	42.2% (active)	38.4%	38.9% (active)
Cc1ccc(/C=C2/CNC/C(=C/c3ccc(C)cc3)C2=O)cc1	-19.2%	43.8% (active)	47% (active)	79.3% (active)	64.9% (active)	80.2% (active)
O=C(CSc1nnc(Cn2nnc3ccccc32)o1)N(Cc1ccc(F)cc1)c1ccccc1	-0.43%	38.8% (active)	24.2%	63% (active)	56.7% (active)	56.9% (active)

Compound	inhibition [1]	inhibition [2]	inhibition [3]	inhibition [4]	inhibition [5]	inhibition [6]
O=C(NCc1ccccc1)c1cccc(NC(=O)c2ccccc2)c1	-0.73%	39.8% (active)	32.8% (active)	52.4% (active)	59.2% (active)	62% (active)
CN(C)c1ccc(Sc2ccc3nc(N)nc(N)c3c2)cc1	14.5%	27.5% (active)	60.9% (active)	107% (active)	61.6% (active)	80.2% (active)
CC(=O)Nc1ccc(Nc2c3ccccc3nc3ccccc23)cc1	22.8%	39.4% (active)	62.5% (active)	106% (active)	69.6% (active)	72.8% (active)
Cc1cccc(-n2ncc3c2CCCC3NC(=O)c2ccncc2)c1C (stereo unspecified)	-10.4%	26.6% (active)	14.7%	54.5% (active)	52.1% (active)	44% (active)
CC(C)C(=O)NC(c1ccc(Cl)cc1Cl)c1ccc2cccnc2c1O (stereo unspecified)	6.86%	16.8%	48.2% (active)	35.2%	41.4%	47.6% (active)
CC1(C)CC(N2CCCC2)=CC(=[N+]2CCCC2)C1	2.13%	23.9%	12%	62% (active)	55.2% (active)	51.4% (active)
NS(=O)(=O)c1ccc(N=Nc2c(O)[nH]c3ccc(Br)cc23)cc1	8.56%	5.38%	38.4% (active)	23.4%	30.4%	8.51%
COc1ccc(CC(=O)Nc2cccc(S(=O)(=O)N3CCCCCC3)c2)cc1OC	-18.9%	33% (active)	20.2%	65.6% (active)	53.4% (active)	49.3% (active)
COc1cccc2c1C(=O)c1c(O)c3c(c(O)c1C2=O)CC(O)(C(C)=O)CC3OC1CC(O)C(O)C(C)O1 (stereo unspecified)	-3.87%	16.4%	29.2% (active)	50.7% (active)	17.4%	16.1%
CN(C)CCNc1ccc2nnn3c4ccc(O)cc4c(=O)c1c23	0.55%	50.6% (active)	47.1% (active)	71.1% (active)	71.5% (active)	75.9% (active)
CC(=NNC(=S)N1CCCCC1)c1ccccn1	36.5%	61.5% (active)	70.5% (active)	95.3% (active)	82.2% (active)	52.6% (active)
CCc1c(C)nc2ncnn2c1NCCc1ccc(OC)cc1	-21.1%	28.3% (active)	46.9% (active)	53.9% (active)	66.2% (active)	42.2% (active)
CC1(c2ccc3ccccc3c2)NC(=O)N(CC(=O)N2CCN(Cc3ccccc3)CC2)C1=O (stereo unspecified)	-20.6%	37.1% (active)	12.2%	55.8% (active)	58% (active)	48.8% (active)
Clc1ccc(-c2nnc(CSc3nnc(-c4cccs4)n3Cc3ccccc3)o2)cc1	-0.02%	30.5% (active)	5.56%	51.7% (active)	48.9% (active)	41.6% (active)
Cc1cc2[nH]c3c(c[n+](C)c4ccccc34)c2cc1C	20.9%	47.8% (active)	41.7% (active)	100% (active)	66.4% (active)	84.2% (active)
NC(=O)[C@H]1CC2(CC(c3cccc(NC(=O)COc4ccc(Cl)cc4)c3)=NO2)CN1C(=O)Cc1ccc([N+](=O)[O-])cc1 (stereo partly specified)	8.04%	39.5% (active)	13.5%	55.8% (active)	50.3% (active)	52.5% (active)
CCOC(=O)c1cc(C#N)c(N2CCN(C(=O)c3cccc(C(F)(F)F)c3)CC2)nc1C(F)(F)F	15.6%	29.2% (active)	15.5%	48.8% (active)	51.3% (active)	32.3% (active)
CCN(CC)CCn1nc2c3c(cccc3c1=O)-c1ccccc1-2	28.6%	54.7% (active)	54.2% (active)	84.5% (active)	80.1% (active)	79.5% (active)
CN1CCN(c2ccc(CNS(=O)(=O)Cc3cccc(C(F)(F)F)c3)cc2)CC1	-13.6%	26.4% (active)	15.4%	69.8% (active)	68.1% (active)	40.1% (active)
COc1ccccc1NS(=O)(=O)c1cccc(C(=O)NC2CCN(Cc3ccccc3)CC2)c1	-19.5%	26.4% (active)	26.2%	60.4% (active)	65.3% (active)	48.3% (active)
